Test results from PubChem BioAssay AID1159580 (chemical genetic matrix, 2015).
Hit rate of the full screen: of about 5,500 compounds, about 2,000 (36%) were called active. Not shown: some 18% with an inconclusive outcome. Rule as the data show it: active = normalized growth mostly below about 0.91 (no sharp cut-off); inconclusive = no clear call, values can overlap the other calls; inactive = mostly above about 0.92. Some of the results follow.

Assay: chemical genetic growth profiling, strain panel (AID 1159580);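 also: tested at 20 µM; growth read once vehicle control cultures reached saturation at 30 °C; 1 = growth at the plate median or of vehicle wells; lower values mean less growth of the strain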
Details: growth OD
[1] = S. cerevisiae deletion strains, locus YAL013W, strain DEP1, active compounds read low
[2] = S. cerevisiae deletion strains, locus YBR229C, strain ROT2, active compounds read low
[3] = S. cerevisiae deletion strains, locus YDL101C, strain DUN1, active compounds read low
[4] = S. cerevisiae deletion strains, locus YDL134C, strain PPH21, active compounds read low
[5] = S. cerevisiae deletion strains, locus YDR150W, strain NUM1, active compounds read low
[6] = S. cerevisiae deletion strains, locus YEL061C, strain CIN8, active compounds read low
[7] = S. cerevisiae deletion strains, locus YGR078C, strain PAC10, active compounds read low
[8] = S. cerevisiae deletion strains, locus YHR030C, strain SLT2, active compounds read low
[9] = S. cerevisiae deletion strains, locus YHR087W, strain rtc3, active compounds read low
[10] = S. cerevisiae deletion strains, locus YJR075W, strain HOC1, active compounds read low
[11] = S. cerevisiae deletion strains, locus YLR039C, strain RIC1, active compounds read low
[12] = S. cerevisiae deletion strains, locus YLR058C, strain SHM2 (second series), active compounds read low
[13] = S. cerevisiae deletion strains, locus YLR085C, strain ARP6, active compounds read low
[14] = S. cerevisiae deletion strains, locus YLR262C, strain YPT6, active compounds read low
[15] = S. cerevisiae deletion strains, locus YML094W, strain GIM5, active compounds read low
[16] = S. cerevisiae deletion strains, locus YMR219W, strain ESC1, active compounds read low
[17] = S. cerevisiae deletion strains, locus YMR263W, strain SAP30, active compounds read low
[18] = S. cerevisiae deletion strains, locus YMR307W, strain GAS1, active compounds read low
[19] = S. cerevisiae deletion strains, locus YNL153C, strain GIM3, active compounds read low
[20] = S. cerevisiae deletion strains, locus YNL298W, strain CLA4 (second series), active compounds read low
[21] = S. cerevisiae deletion strains, locus YNL322C, strain KRE1, active compounds read low
[22] = S. cerevisiae deletion strains, locus YNR030W, strain Alg12, active compounds read low
[23] = S. cerevisiae deletion strains, locus YOL006C, strain TOP1, active compounds read low
[24] = S. cerevisiae deletion strains, locus YPL055C, strain LGE1, active compounds read low
[25] = S. cerevisiae deletion strains, locus YPL241C, strain CIN2, active compounds read low
[26] = S. cerevisiae deletion strains, locus YPR135W, strain CTF4, active compounds read low
[27] = S. cerevisiae strains, strain wild type, active compounds read low

Measured: normalized growth

CCc1cccc(C)c1NC(=O)N1CCN(C(=O)OC(C)(C)C)CC1
inactive: [1] 0.992 | [2] 0.99 | [3] 0.987 | [4] 1.01 | [5] 1.03 | [6] 1.01 | [7] 1 | [8] 1.01 | [9] 0.995 | S. cerevisiae deletion strains, locus YJR043C, strain POL32, active compounds read low 1 | [10] 0.988 | [11] 1.04 | [12] 0.99 | [13] 1 | [14] 0.984 | [15] 0.991 | [16] 0.984 | [17] 1.01 | [18] 1.05 | [19] 0.994 | [20] 1.02 | [21] 0.999 | [22] 1.01 | [23] 1.01 | [24] 0.987 | [25] 1.03 | [26] 1.01 | [27] 1

CC(N)=NCc1cccc(CN)c1
inactive: [1] 1.02 | S. cerevisiae deletion strains, locus YAL040C, strain CLN3, active compounds read low 1.01 | S. cerevisiae deletion strains, locus YCL061C, strain MRC1 (second series), active compounds read low 1.01 | [5] 1.01 | S. cerevisiae deletion strains, locus YDR363W, strain ESC2, active compounds read low 1.02 | S. cerevisiae deletion strains, locus YER002W, strain NOP16, active compounds read low 1.03 | [18] 1.03 | S. cerevisiae deletion strains, locus YNL175C, strain NOP13, active compounds read low 1.02 | S. cerevisiae deletion strains, locus YNL197C, strain WHI3, active compounds read low 1 | S. cerevisiae deletion strains, locus YNL224C, strain SQS1, active compounds read low 1 | S. cerevisiae deletion strains, locus YOR083W, strain WHI5 (second series), active compounds read low 0.996 | [25] 1.01

CCSC(SCC)[C@H](O)[C@@H](O)[C@H](O)CO
inactive: [1] 0.976 | [2] 0.992 | [3] 0.993 | [4] 1.01 | [5] 0.995 | [6] 0.998 | [7] 0.981 | [8] 0.939 | [9] 0.98 | [10] 0.994 | [11] 0.992 | [12] 0.993 | [13] 1.05 | [14] 0.904 | [15] 1.02 | [16] 1 | [17] 0.994 | S. cerevisiae deletion strains, locus YNL128W, strain TEP1, active compounds read low 1 | [19] 0.988 | [20] 0.988 | [21] 0.985 | [22] 0.992 | [23] 1.01 | [24] 1 | [25] 1.04 | [26] 0.922 | [27] 0.992
